A3G deaminase = APOBEC3G DNA deaminase inhibitors, primary screen, biochemical, fluorescence, single-stranded DNA substrate, uHTS; DNA dC->dU-editing enzyme APOBEC-3G (Homo sapiens), Q9HC16; recombinant A3G, ssDNA deamination FAM/TAMRA fluorescence; inhibition, % at 20 µM; actives 0.28% (n = 330,000); AID 493012, 2011;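 active = inhibition of at least 40% at 20 µM, with no more than 30% in the related APOBEC3A deaminase screen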;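 also: plate controls were DMSO wells with A3G for no effect and wells lacking A3G enzyme for full effect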
ADAM17 inh = ADAM17 inhibitors, primary screen, biochemical, QFRET. inhibition, % at 6.95 µM. Disintegrin and metalloproteinase domain-containing protein 17 (Homo sapiens), P78536. actives 0.83% (n = 370,000). recombinant ADAM17, EDANS/DABCYL FRET peptide cleavage;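 active = inhibition above the mean of compounds lying between control limits plus 3 SD, set per campaign, cut at about 8.5% in these data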;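 also: 0% = DMSO-only wells as the low control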
APOBEC3A inh = APOBEC3A ssDNA deaminase inhibitors, primary screen, selectivity assay for APOBEC3G inhibitor project, biochemical, FAM/TAMRA oligo cleavage fluorescence; DNA dC->dU-editing enzyme APOBEC-3A (Homo sapiens), P31941; recombinant A3A, FAM/TAMRA ssDNA deamination fluorescence; inhibition, % at 20 µM; actives 0.41% (n = 330,000); AID 493011, 2011;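 active = at least 40% inhibition at 20 µM here, with at most 30% in a related deaminase screen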;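 also: plate controls were A3A with DMSO for no effect and wells lacking A3A enzyme for full effect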
ADAM10 inh = human ADAM10 inhibitors, primary screen, biochemical, QFRET, HTS; recombinant ADAM10, EDANS/DABCYL FRET peptide cleavage, 3 h; inhibition, % at 7 µM; actives 0.62% (n = 370,000); AID 720582, 2013;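 active = inhibition above a per-campaign cutoff equal to the mean of compounds falling between control-based bounds plus 3 SD, cut at about 20% in these data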;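 also: 0% = DMSO wells while the 100% control is not disclosed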
NRP1-CendR mod = modulators of CendR peptide binding to NRP-1, primary screen, biochemical, fluorescence polarization, uHTS | Neuropilin-1 (Homo sapiens), O14786 | FAM-RPARPAR peptide binding to NRP-1 | inhibition, % at 25 µM | actives 0.85% (n = 360,000) | AID 602438, 2012;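 active = inhibition or corrected inhibition above about 18%, plus a signal ratio from 0.5 to 1.5, limit read from the data, passing the limit was not always enough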
Target sequence (O14786 whole entry, looked up): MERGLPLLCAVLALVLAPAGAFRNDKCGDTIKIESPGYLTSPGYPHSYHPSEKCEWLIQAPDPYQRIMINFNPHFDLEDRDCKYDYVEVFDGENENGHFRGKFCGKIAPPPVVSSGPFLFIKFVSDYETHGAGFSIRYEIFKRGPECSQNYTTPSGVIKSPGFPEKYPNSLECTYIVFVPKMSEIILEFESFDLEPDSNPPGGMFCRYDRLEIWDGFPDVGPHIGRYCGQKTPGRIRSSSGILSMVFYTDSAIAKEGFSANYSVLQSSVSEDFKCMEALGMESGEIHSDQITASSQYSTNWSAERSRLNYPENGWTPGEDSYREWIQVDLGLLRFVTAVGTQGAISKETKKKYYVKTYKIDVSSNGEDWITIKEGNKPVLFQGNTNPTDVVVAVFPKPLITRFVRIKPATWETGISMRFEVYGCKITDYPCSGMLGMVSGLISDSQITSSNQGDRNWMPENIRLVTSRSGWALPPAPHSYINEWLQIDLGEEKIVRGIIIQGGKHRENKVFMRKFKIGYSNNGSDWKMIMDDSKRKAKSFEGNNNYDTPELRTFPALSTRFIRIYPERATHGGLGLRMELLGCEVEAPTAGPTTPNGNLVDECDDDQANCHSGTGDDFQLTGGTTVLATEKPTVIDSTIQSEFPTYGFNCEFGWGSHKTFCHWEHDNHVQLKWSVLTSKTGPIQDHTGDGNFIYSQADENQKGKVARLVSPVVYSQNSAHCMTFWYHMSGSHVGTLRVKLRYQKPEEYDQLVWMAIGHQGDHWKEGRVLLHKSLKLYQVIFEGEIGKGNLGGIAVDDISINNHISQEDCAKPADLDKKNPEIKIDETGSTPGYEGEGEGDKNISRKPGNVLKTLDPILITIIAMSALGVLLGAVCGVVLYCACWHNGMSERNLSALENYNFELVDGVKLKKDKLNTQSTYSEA
ADAM10 ctr = ADAM10 inhibitors, counter-screen for ADAM17 exosite inhibitor project, biochemical, FRET, human ADAM10; shares compounds with ADAM17 inh; recombinant ADAM10, EDANS/DABCYL FRET peptide cleavage, 3 h; inhibition, % at 6.95 µM; actives 47% (n = 2,900);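 active = mean inhibition over the triplicate runs exceeds the activity threshold set in the earlier primary screen, cut at about 20% in these data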;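 also: 0% = DMSO wells and 100% = marimastat wells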
ADAM17 confirm = ADAM17 inhibitors, hit retest, confirmation, biochemical, QFRET peptide cleavage | shares compounds with ADAM17 inh | recombinant ADAM17, EDANS/DABCYL QFRET peptide cleavage | inhibition, % at 6.95 µM | actives 65% (n = 2,900);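 active = mean inhibition across replicates above the hit cutoff set in the primary screen, cut at about 8.5% in these data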;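 also: 0% = DMSO wells and 100% = marimastat wells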
* marks the source's active call; other numbers are inactive results; / = no result shown. Most compounds without a hit are left out; they make up all but 2.4% or so of the library.

SMILES	A3G deaminase	ADAM17 inh	APOBEC3A inh	ADAM10 inh	NRP1-CendR mod	ADAM10 ctr	ADAM17 confirm
CC1C(=O)C(C)C(c2cc(Cl)ccc2O)NC1c1cc(Cl)ccc1O (centres undefined)	-8	9.6*	-3	18	-3	32*	17*
COc1ccc(S(=O)(=O)Nc2cccc3c2O[C@H](CN(C)C(=O)Nc2ccc(C(F)(F)F)cc2)[C@@H](C)CN([C@H](C)CO)C3=O)cc1	-13	16*	-5	21*	19	21*	14*
C[C@H](CO)N1C[C@H](C)[C@@H](CN(C)Cc2ccc(Oc3ccccc3)cc2)Oc2c(NC(=O)c3ccncc3)cccc2C1=O	5	12*	0	20	-4	13	8
CCOc1ccc(C(=O)c2nc3c(n2O)CCCC3)cc1	-3	9.8*	-5	1	-5	7	9.7*
CN1CCN(C(=O)/C(=C/c2ccccc2)c2ccccc2)CC1	-4	8.7*	3	4	7	-9	-4
CC(C)(C)OC(=O)N1CCCC(C(=O)Nc2cccc(C(=O)NCCCc3ccccc3)c2)C1 (centres undefined)	/	12*	/	10	3	20	10*
COc1ccc(-n2c(=S)[nH]c3c(oc4ccccc43)c2=O)cc1	-11	9.2*	-2	6	8	3	6
COC(=O)C[C@H]1CC[C@H]2[C@H](COc3ccc(NS(=O)(=O)c4cccc(F)c4)cc3C(=O)N2C)O1	/	1	/	2	/	/	/
CCN=C1NC(c2ccc(F)cc2)C(C(=O)OC)=C(C)N1Cc1cccc(C(F)(F)F)c1 (centres undefined)	/	-2	/	-5	/	/	/
FC(F)(F)c1nc(-c2ccncc2)ncc1-c1nnnn1-c1ccccc1	-4	-1	6	-3	4	/	/
COC(=O)[C@]12C[C@H](CC(=O)N3CCCC3)C(=O)N(Cc3ccccc3)C1=C[C@H](C(C)C)O[C@@H]2C1CC1	/	2	/	1	/	/	/
Cc1cc(NC(=O)CSc2cc(Cl)ccc2Cl)n(-c2ccccc2)n1	0	9.2*	2	17	20	5	4
C[C@@H]1CN([C@@H](C)CN(C)C)C(=O)c2cc(NC(=O)Nc3ccccc3)ccc2O[C@@H](C)CCCCO[C@H]1CN(C)S(=O)(=O)c1ccc(F)cc1	/	8	/	19	/	/	/
Oc1ccccc1CN1CCCC(N2CCN(c3cccc(C(F)(F)F)c3)CC2)C1 (centres undefined)	-8	9.0*	-4	11	-3	24*	19*
COc1ccccc1C(=O)NNC(=O)C12CC3CC(CC(C3)C1)C2	0	0	5	-4	4	/	/
C[C@H]1Cn2nncc2Cn2c3ccccc3c(=O)n21	/	-74	/	-279	/	/	/
Cc1cc(C)nc(Nc2nc3ccccc3s2)n1	-13	-5	-3	4	1	/	/
CCOC(=O)[C@@]12CN(C(=O)OC(C)(C)C)CC=C1N(Cc1ccc(OC)cc1)C(=O)[C@H]2CC(=O)NCc1cccc(C(F)(F)F)c1	/	5	/	13	/	/	/
CC(C)CN1C(=O)[C@@]2(CC(=O)N(C)C2c2ccccc2)c2cc(-n3cc(C(C)(C)O)nn3)ccc21 (some centres undefined)	/	1	/	-1	/	/	/
COC(=O)[C@]12C[C@H](CC(=O)NCC34CC5CC(CC(C5)C3)C4)C(=O)N(Cc3ccc4c(c3)OCO4)C1=C[C@H](C(C)(C)C)O[C@@H]2C	/	-3	/	0	/	/	/
O=C(/C=C/c1ccc(-c2ccccc2)cc1)NC1=NCCS1	/	-2	/	-5	/	/	/
CCc1ccccc1NC(=O)CSc1nc2n[nH]c(C)c2c(=N)n1-c1ccc(OC)cc1	/	12*	/	16	3	-2	9.0*
CC(C)Oc1cc(NC(=O)CS(=O)CC(=O)Nc2cccc(C(F)(F)F)c2)c(Cl)cc1Cl (centres undefined)	-6	9.2*	-1	18	0	31*	16*
Cc1ccccc1-n1nc2c(c1NC(=O)c1ccc(S(=O)(=O)N(C)C)cc1)CSC2	17	13*	3	18	3	18	9.4*
CC(C)=CC([C@]12C[C@H](CO)N[C@@H]1Nc1ccccc12)S(=O)(=O)c1ccccc1 (some centres undefined)	/	-1	/	5	/	/	/
SMILES	A3G deaminase	ADAM17 inh	APOBEC3A inh	ADAM10 inh	NRP1-CendR mod	ADAM10 ctr	ADAM17 confirm
O=C(Nc1cccc(F)c1)OCCN1CCCC12CCC(c1ccccc1)CC2 (centres undefined)	/	-1	/	3	/	/	/
Cc1ccc(SCc2cc(=O)c3c(=O)n(-c4ccccc4)[nH]c3[nH]2)cc1	10	10*	5	2	-6	22*	14*
O=C(NCc1ccco1)O[C@@H]1CC[C@@]23CCCN2C(=O)CCC[C@H]3C1	/	-2	/	-3	/	/	/
S=c1[nH]c2cnccc2n1Cc1ccccc1	13	-6	-4	-5	4	/	/
Cc1c(Cl)c([N+](=O)[O-])nn1CCCC(=O)Nc1cc(Oc2ccccc2)cc([N+](=O)[O-])c1	-3	-1	-3	-10	-4	/	/
COc1cc(C(=O)N2CCN(S(=O)(=O)c3ccc(Cl)cc3)CC2)ccc1OCC(=O)N1CCOCC1	/	-3	/	-6	10	/	/
COc1cc(-c2nc(-c3ccc4c(c3)-c3ccccc3S4(=O)=O)c(-c3ccccc3)[nH]2)cc(OC)c1O	-9	8.8*	-4	-10	-1	16	14*
Cc1nc2ccccc2n1CC(O)COCC1CC=CCC1 (centres undefined)	16	-6	-3	-9	-4	/	/
CCOC(=O)[C@]12CCCCC/C=C\1N(Cc1ccc(OC)cc1)C(=O)[C@H]2CC(=O)NCC1CCCCC1	/	13*	/	11	/	9	5
COc1ccc(-c2cc(C(=O)NN=C/C(C)=C/c3ccccc3)[nH]n2)cc1	/	0	/	5	/	/	/
O=C(Nc1ccc2c(c1)OCCO2)C(c1ccnc2ccccc12)N1CCN(c2ccc(C(F)(F)F)cn2)CC1 (centres undefined)	/	11*	/	16	9	54*	25*
N#Cc1c(NC(=O)COC(=O)C2CC3C=CC2C3)oc(-c2ccccc2)c1-c1ccccc1 (centres undefined)	-8	8.9*	-11	16	-5	-14	-2
O=C(NC1=NCCS1)c1ccc(Cl)c(S(=O)(=O)N2CCc3ccccc32)c1	-4	9.4*	-5	10	0	10	7
Cc1cc(Cl)ccc1OCC(=O)OCC(=O)Nc1ccc(F)c([N+](=O)[O-])c1	/	9.0*	/	17	-2	43*	18*
COc1cnn(Cc2ccccc2)c(=O)c1SCc1ccccc1	-1	-1	4	-7	-8	/	/
CCN(CC)C(=O)Cn1c2ccccc2c2nc3n(c(=O)c21)CCS3	/	-45	/	-155	/	/	/
CCN1CCN(c2ccc(S(=O)(=O)N3CCOCC3)cc2NC(=O)/C=C/c2ccc(C)cc2)CC1	-1	-2	2	-5	0	/	/
O=C(C1CCC1)N1CCc2cc(S(=O)(=O)N3CCN(c4ccccc4F)CC3)ccc21	/	-1	/	-6	/	/	/
